Among all 5,500 compounds or so, about 2,000 (36%) were called active. Not shown: some 18% with an inconclusive outcome. This is one part of the list. Values without a mark were called inactive. Rule as the data show it: active = normalized growth mostly below about 0.91 (no sharp cut-off); inconclusive = no clear call, values can overlap the other calls; inactive = mostly above about 0.92.
Assay: chemical genetic growth profiling, strain panel (AID 1159580);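 also: tested at 20 µM; growth read once vehicle control cultures reached saturation at 30 °C; 1 = growth at the plate median or of vehicle wells; lower values mean less growth of the strain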
Details: growth OD

Q: Which results are given for `CC[C@@H](C(=O)O)[C@@H]1O[C@@H]([C@@H](C)[C@H](O)[C@H](C)C(=O)[C@H](CC)[C@H]2O[C@]3(C=C[C@@H](O)[C@]4(CC[C@@](C)(C5CC[C@](O)(CC)[C@H](C)O5)O4)O3)[C@H](C)C[C@@H]2C)[C@@H](C)C[C@H]1C` (stereo partly specified)?
A: normalized growth (S. cerevisiae deletion strains, locus YAL013W, strain DEP1, hits give low values): 0.858 (active); normalized growth (S. cerevisiae deletion strains, locus YBR021W, strain FUR4, hits give low values): 0.168 (active); normalized growth (S. cerevisiae deletion strains, locus YBR229C, strain ROT2, hits give low values): 0.405 (active); normalized growth (S. cerevisiae deletion strains, locus YCL029C, strain bik1, hits give low values): 0.559 (active); normalized growth (S. cerevisiae deletion strains, locus YDL035C, strain GPR1, hits give low values): 0.478 (active); normalized growth (S. cerevisiae deletion strains, locus YDL074C, strain BRE1, hits give low values): 0.412 (active); normalized growth (S. cerevisiae deletion strains, locus YDL101C, strain DUN1, hits give low values): 0.214 (active); normalized growth (S. cerevisiae deletion strains, locus YDL134C, strain PPH21, hits give low values): 0.313 (active); normalized growth (S. cerevisiae deletion strains, locus YDL185W, strain tfp1, hits give low values): 0.993; normalized growth (S. cerevisiae deletion strains, locus YDL192W, strain arf1, hits give low values): 0.0725 (active); normalized growth (S. cerevisiae deletion strains, locus YDR101C, strain arx1, hits give low values): 0.569 (active); normalized growth (S. cerevisiae deletion strains, locus YDR150W, strain NUM1, hits give low values): 0.426 (active); normalized growth (S. cerevisiae deletion strains, locus YDR162C, strain NBP2, hits give low values): 0.0697 (active); normalized growth (S. cerevisiae deletion strains, locus YDR318W, strain mcm21, hits give low values): 0.224 (active); normalized growth (S. cerevisiae deletion strains, locus YDR388W, hits give low values): 0.117 (active); normalized growth (S. cerevisiae deletion strains, locus YDR502C, strain sam2, hits give low values): 0.317 (active); normalized growth (S. cerevisiae deletion strains, locus YEL061C, strain CIN8, hits give low values): 0.724 (active); normalized growth (S. cerevisiae deletion strains, locus YER110C, hits give low values): 0.861 (active); normalized growth (S. cerevisiae deletion strains, locus YER155C, strain BEM2, hits give low values): 0.796 (active); normalized growth (S. cerevisiae deletion strains, locus YER167W, strain BCK2, hits give low values): 0.294 (active); normalized growth (S. cerevisiae deletion strains, locus YGL078C, strain dbp3, hits give low values): 0.378 (active); normalized growth (S. cerevisiae deletion strains, locus YGL086W, strain mad1, hits give low values): 0.331 (active); normalized growth (S. cerevisiae deletion strains, locus YGL248W, strain PDE1, hits give low values): 0.282 (active); normalized growth (S. cerevisiae deletion strains, locus YGR078C, strain PAC10, hits give low values): 0.621 (active); normalized growth (S. cerevisiae deletion strains, locus YGR135W, strain pre9, hits give low values): 0.781 (active); normalized growth (S. cerevisiae deletion strains, locus YGR229C, strain SMI1, hits give low values): 0.15 (active); normalized growth (S. cerevisiae deletion strains, locus YGR252W, strain gcn5, hits give low values): 0.312 (active); normalized growth (S. cerevisiae deletion strains, locus YHR030C, strain SLT2, hits give low values): 0.142 (active); normalized growth (S. cerevisiae deletion strains, locus YHR079C, strain IRE1 (second series), hits give low values): 0.39 (active); normalized growth (S. cerevisiae deletion strains, locus YHR094C, strain hxt1, hits give low values): 0.278 (active); normalized growth (S. cerevisiae deletion strains, locus YHR129C, strain ARP1, hits give low values): 0.209 (active); normalized growth (S. cerevisiae deletion strains, locus YHR200W, strain rpn10, hits give low values): 0.691 (active); normalized growth (S. cerevisiae deletion strains, locus YIL066C, strain RNR3, hits give low values): 0.385 (active); normalized growth (S. cerevisiae deletion strains, locus YIL073C, strain SPO22, hits give low values): 0.127 (active); normalized growth (S. cerevisiae deletion strains, locus YIL125W, strain kgd1, hits give low values): 0.12 (active); normalized growth (S. cerevisiae deletion strains, locus YIR030C, strain dcg1, hits give low values): 0.461 (active); normalized growth (S. cerevisiae deletion strains, locus YJL095W, strain BCK1, hits give low values): 0.232 (active); normalized growth (S. cerevisiae deletion strains, locus YJL134W, strain LCB3, hits give low values): 0.244 (active); normalized growth (S. cerevisiae deletion strains, locus YJL168C, strain set2, hits give low values): 0.448 (active); normalized growth (S. cerevisiae deletion strains, locus YJL187C, strain SWE1 (second series), hits give low values): 0.287 (active); normalized growth (S. cerevisiae deletion strains, locus YJR043C, strain POL32, hits give low values): 0.552 (active); normalized growth (S. cerevisiae deletion strains, locus YJR075W, strain HOC1, hits give low values): 0.6 (active); normalized growth (S. cerevisiae deletion strains, locus YKL009W, strain mrt4, hits give low values): 0.874 (active); normalized growth (S. cerevisiae deletion strains, locus YKL068W, hits give low values): 0.257 (active); normalized growth (S. cerevisiae deletion strains, locus YKL085W, strain MDH1 (second series), hits give low values): 0.164 (active); normalized growth (S. cerevisiae deletion strains, locus YKL085W, strain MDH1, hits give low values): 0.164 (active); normalized growth (S. cerevisiae deletion strains, locus YKL190W, strain CNB1, hits give low values): 0.295 (active); normalized growth (S. cerevisiae deletion strains, locus YKR001C, strain vps1, hits give low values): 0.0696 (active); normalized growth (S. cerevisiae deletion strains, locus YLR039C, strain RIC1, hits give low values): 0.115 (active); normalized growth (S. cerevisiae deletion strains, locus YLR058C, strain SHM2, hits give low values): 0.432 (active); normalized growth (S. cerevisiae deletion strains, locus YLR102C, strain apc9, hits give low values): 0.431 (active); normalized growth (S. cerevisiae deletion strains, locus YLR262C, strain YPT6, hits give low values): 0.125 (active); normalized growth (S. cerevisiae deletion strains, locus YLR268W, strain sec22, hits give low values): 0.291 (active); normalized growth (S. cerevisiae deletion strains, locus YLR330W, strain CHS5, hits give low values): 0.237 (active); normalized growth (S. cerevisiae deletion strains, locus YLR342W, strain FKS1 (second series), hits give low values): 0.2 (active); normalized growth (S. cerevisiae deletion strains, locus YLR371W, strain rom2, hits give low values): 0.147 (active); normalized growth (S. cerevisiae deletion strains, locus YLR418C, strain cdc73, hits give low values): 0.162 (active); normalized growth (S. cerevisiae deletion strains, locus YML016C, strain PPZ1, hits give low values): 0.402 (active); normalized growth (S. cerevisiae deletion strains, locus YML032C, strain rad52, hits give low values): 0.586 (active); normalized growth (S. cerevisiae deletion strains, locus YML124C, strain tub3, hits give low values): 0.385 (active); normalized growth (S. cerevisiae deletion strains, locus YMR078C, strain ctf18, hits give low values): 0.857 (active); normalized growth (S. cerevisiae deletion strains, locus YMR223W, strain ubp8, hits give low values): 0.465 (active); normalized growth (S. cerevisiae deletion strains, locus YMR263W, strain SAP30, hits give low values): 0.763 (active); normalized growth (S. cerevisiae deletion strains, locus YMR307W, strain GAS1, hits give low values): 0.129 (active); normalized growth (S. cerevisiae deletion strains, locus YNL067W, strain RPL9B, hits give low values): 0.629 (active); normalized growth (S. cerevisiae deletion strains, locus YNL128W, strain TEP1, hits give low values): 0.377 (active); normalized growth (S. cerevisiae deletion strains, locus YNL153C, strain GIM3, hits give low values): 0.31 (active); normalized growth (S. cerevisiae deletion strains, locus YNL233W, strain BNI4, hits give low values): 0.2 (active); normalized growth (S. cerevisiae deletion strains, locus YNL250W, strain rad50, hits give low values): 0.262 (active); normalized growth (S. cerevisiae deletion strains, locus YNL271C, strain bni1, hits give low values): 0.119 (active); normalized growth (S. cerevisiae deletion strains, locus YNL298W, strain CLA4, hits give low values): 0.111 (active); normalized growth (S. cerevisiae deletion strains, locus YNL307C, strain MCK1, hits give low values): 0.229 (active); normalized growth (S. cerevisiae deletion strains, locus YNL322C, strain KRE1, hits give low values): 0.262 (active); normalized growth (S. cerevisiae deletion strains, locus YNR052C, strain pop2, hits give low values): 0.241 (active); normalized growth (S. cerevisiae deletion strains, locus YOL006C, strain TOP1, hits give low values): 0.107 (active); normalized growth (S. cerevisiae deletion strains, locus YOL012C, strain htz1): 0.22; normalized growth (S. cerevisiae deletion strains, locus YOL147C, strain pex11, hits give low values): 0.338 (active); normalized growth (S. cerevisiae deletion strains, locus YOR061W, strain CKA2, hits give low values): 0.0978 (active); normalized growth (S. cerevisiae deletion strains, locus YOR069W, strain VPS5, hits give low values): 0.14 (active); normalized growth (S. cerevisiae deletion strains, locus YOR136W, strain idh2, hits give low values): 0.248 (active); normalized growth (S. cerevisiae deletion strains, locus YOR144C, strain elg1, hits give low values): 0.425 (active); normalized growth (S. cerevisiae deletion strains, locus YOR184W, strain ser1, hits give low values): 0.335 (active); normalized growth (S. cerevisiae deletion strains, locus YOR316C, strain cot1, hits give low values): 0.377 (active); normalized growth (S. cerevisiae deletion strains, locus YPL055C, strain LGE1, hits give low values): 0.174 (active); normalized growth (S. cerevisiae deletion strains, locus YPL241C, strain CIN2, hits give low values): 0.648 (active); normalized growth (S. cerevisiae deletion strains, locus YPR119W, strain clb2, hits give low values): 0.623 (active); normalized growth (S. cerevisiae deletion strains, locus YPR141C, strain kar3, hits give low values): 0.383 (active); normalized growth (S. cerevisiae deletion strains, locus YPR163C, strain tif3, hits give low values): 0.134 (active); normalized growth (S. cerevisiae deletion strains, locus YPR167C, strain met16, hits give low values): 0.427 (active); normalized growth (S. cerevisiae deletion strains, strain wtn01, hits give low values): 0.245 (active); normalized growth (S. cerevisiae strains, strain wild type, hits give low values): 0.27 (active)

Source: PubChem BioAssay AID1159580 (chemical genetic matrix, 2015)
